# Source: the supplement of paper PMC11732987, “Enantioselective OTUD7B fragment discovery through chemoproteomics screening and high-throughput optimisation” (Communications Chemistry, 2025)
# Biological target: T1, USP19 (UniProt O94966)
# T1 sequence (whole entry): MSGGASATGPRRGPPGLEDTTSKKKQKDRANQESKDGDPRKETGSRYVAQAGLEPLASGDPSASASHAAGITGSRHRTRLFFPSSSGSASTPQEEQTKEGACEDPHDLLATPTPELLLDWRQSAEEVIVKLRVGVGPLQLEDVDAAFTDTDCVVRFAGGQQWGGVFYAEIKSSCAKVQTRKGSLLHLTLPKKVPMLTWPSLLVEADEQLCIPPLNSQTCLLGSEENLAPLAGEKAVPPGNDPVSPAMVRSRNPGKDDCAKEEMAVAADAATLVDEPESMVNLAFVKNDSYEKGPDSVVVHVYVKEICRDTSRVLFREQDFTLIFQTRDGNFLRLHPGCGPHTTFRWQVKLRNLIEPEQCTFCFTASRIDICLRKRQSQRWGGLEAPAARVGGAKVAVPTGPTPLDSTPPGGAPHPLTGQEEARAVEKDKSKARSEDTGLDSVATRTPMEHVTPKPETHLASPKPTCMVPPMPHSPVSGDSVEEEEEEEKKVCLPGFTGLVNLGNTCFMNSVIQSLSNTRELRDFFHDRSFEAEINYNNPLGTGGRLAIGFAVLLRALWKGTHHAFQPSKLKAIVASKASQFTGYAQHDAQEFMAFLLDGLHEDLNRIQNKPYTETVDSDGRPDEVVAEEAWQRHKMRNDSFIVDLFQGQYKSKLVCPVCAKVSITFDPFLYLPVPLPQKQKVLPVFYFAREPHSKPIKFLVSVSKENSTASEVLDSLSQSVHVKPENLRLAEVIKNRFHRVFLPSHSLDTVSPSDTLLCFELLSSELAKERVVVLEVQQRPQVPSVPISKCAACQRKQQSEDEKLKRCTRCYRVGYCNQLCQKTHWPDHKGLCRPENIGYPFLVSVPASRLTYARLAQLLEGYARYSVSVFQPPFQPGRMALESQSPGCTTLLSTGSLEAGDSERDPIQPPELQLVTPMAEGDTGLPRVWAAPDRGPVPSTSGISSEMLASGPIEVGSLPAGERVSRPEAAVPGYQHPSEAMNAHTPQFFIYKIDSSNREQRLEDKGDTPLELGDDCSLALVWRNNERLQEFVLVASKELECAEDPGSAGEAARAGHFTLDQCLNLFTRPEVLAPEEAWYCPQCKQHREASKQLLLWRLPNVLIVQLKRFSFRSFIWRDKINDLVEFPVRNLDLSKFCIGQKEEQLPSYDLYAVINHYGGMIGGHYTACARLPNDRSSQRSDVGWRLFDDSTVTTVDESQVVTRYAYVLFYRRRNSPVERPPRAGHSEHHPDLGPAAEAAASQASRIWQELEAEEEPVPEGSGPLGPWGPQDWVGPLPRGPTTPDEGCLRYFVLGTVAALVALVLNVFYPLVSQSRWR
# Test: log2 ratio of Biotin-Ahx-Ub-VS probe labelling (fragment/DMSO); higher = less target engagement (more negative = stronger competition), active = hit call of the paper (q ≤ 0.05, log2 ratio ≤ -1)
# Conditions: compound concentration: 200 uM; treatment time: 3 h
# Summary of the method: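 HEK293T lysate (495 µg per sample, in Tris/CHAPS/IGEPAL buffer with protease inhibitors) was exposed in triplicate for 3 h to fragment at 200 µM or to vehicle, then to Biotin-Ahx-Ub-VS at 0.5 µM final for 1 h. Labelled DUBs were enriched on NeutrAvidin, digested with LysC and trypsin, and analysed by diaPASEF LC-MS/MS. Spectronaut label-free quantities were normalised to the global median, and values are average log2 ratios of fragment over vehicle from an unpaired t-test. Only proteins with ≥2 unique peptides were used.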
row,SMILES,log2 ratio of Biotin-Ahx-Ub-VS probe labelling
1,O=C(CCl)Nc1ccc(F)cc1Cl,-0.2 (inactive)
2,O=C(CCl)Nc1cccc2ncccc12,-0.114 (inactive)
3,O=C(CCl)NC(Cn1ccccc1=O)c1ccccc1 (centres undefined),-0.14 (inactive)
4,Cc1n[nH]c(=O)c2c(NC(=O)CCl)oc(C)c12,-0.168 (inactive)
5,Cc1ccc(-c2nnc(C)[nH]2)c(NC(=O)CCl)c1,0.0362 (inactive)
6,Cc1ccc(C)c(Oc2ccc(CNC(=O)CCl)cn2)c1.Cl,-0.382 (inactive)
7,Cc1nc(CN2CCCN(C(=O)CCl)CC2)no1.Cl,0.0547 (inactive)
8,N#Cc1ccc(CNC(=O)CCl)cc1,-0.0911 (inactive)
9,CC(C)n1nccc1NC(=O)CCl,-0.0967 (inactive)
10,CC(NC(=O)CCl)c1ccc2[nH]ncc2c1 (centres undefined),-0.529 (inactive)
11,Cl.O=C(CN1CCN(C(=O)CCl)CC1)Nc1ccc(F)cc1,-0.172 (inactive)
12,CC(NC(=O)CCl)c1cnn(C2CC2)c1 (centres undefined),-0.305 (inactive)
13,NC(=O)C(Cc1ccccc1)NC(=O)CCl (centres undefined),-0.0793 (inactive)
14,O=C(CCl)NC1CCN(C(=O)C2CCCCC2)CC1,0.0532 (inactive)
15,Cc1cc(Cl)ccc1NC(=O)CCl,-0.055 (inactive)
16,COc1ccc(Cl)cc1NC(=O)CCl,-0.52 (inactive)
17,O=C(CCl)Nc1nnc(CC(F)(F)F)o1,-0.39 (inactive)

row,SMILES,log2 ratio of Biotin-Ahx-Ub-VS probe labelling
1,O=C(CCl)N(C1=CCCCC1)C1CC1,-0.0989 (inactive)
2,Cc1ccc(CN(CCO)C(=O)CCl)cc1,-0.37 (inactive)
3,CC(NC(=O)CCl)c1cccc2ccccc12 (centres undefined),-0.242 (inactive)
4,O=C(CCl)N1CCCCC12CCOCC2,-0.481 (inactive)
5,Cl.Cn1ncc2c1CCCC2NC(=O)CCl (centres undefined),-0.297 (inactive)
6,COCC[C@@H](NC(=O)CCl)c1ccccc1,-0.0952 (inactive)
7,CN(C(=O)CCl)c1nc2ccccc2s1,-0.126 (inactive)
8,O=C(CCl)N1CCC(C(=O)N2CCCCCC2)CC1,-0.129 (inactive)
9,O=C(CCl)N1CCOC2(CCC2)CC1,-0.704 (inactive)
10,O=C(CCl)NCCC1=CCCCC1,-0.00951 (inactive)
11,O=C(CCl)N(C1CCCC1)C1CCS(=O)(=O)C1 (centres undefined),-0.0865 (inactive)
12,Cc1noc(N2CCN(C(=O)CCl)CC2)n1.Cl,-0.238 (inactive)
13,COc1ccccc1C(C)NC(=O)CCl (centres undefined),-0.243 (inactive)
14,O=C(CCl)N(Cc1ccsc1)C1CC1,-0.0676 (inactive)
15,O=C(CCl)N1CCC(S(=O)(=O)c2ccc(F)cc2)CC1,-0.376 (inactive)
16,Cc1nc(CN2CCN(C(=O)CCl)CC2)cs1,-0.347 (inactive)
17,O=C(CCl)N1CC2(CCOCC2)C1,-0.144 (inactive)
